Source: PMC12864922, “TDP-43 directly inhibits mRNA accumulation in neurites through modulation of mRNA stability”
In all, about 9,900 sequences were measured (“r (bound/input frequency ratio)”: median about 0.7, highest 2% from about 6.5 on). The entries come from a sample that favours the highest values as a whole.

B1: ENSMUSG00000058297.485|Spock2 (ssRNA)
RNA: GGGAGUUCUACAGUCCGACGAUCGCUUCGAUAUCCGCAUGCUACUGGAGCUGCCCUACUAAGAGCCUCCUUAGCCCUGGGUGCUGGGAAGGAUGGUGUACGUUGGGGAAGUUUGAGGUUGGAGAGAGUAAAUGUGCCUUGAGAGACCACUCAGAGGUCCCAGGAGGAACGGGGGCGGGGCUUAGCCUGGGAGUUCUGGCAGGAGGCAAAGUUGGUGAGAGUCCUGGGACAUCUUACCCCCAGUGUUCCACAGGAGUCGUGACCACGUGUGAUGGGUGGGCACAGGUCUGCCUUGCUCCAGCCCCUCUUGCGGUCGCACUAGUGUGGAAUUCUCGGGUGUCAAGG
B2: ENSMUSG00000004113.268|Cacna1b (ssRNA)
RNA: GGGAGUUCUACAGUCCGACGAUCGCUUCGAUAUCCGCAUGCUACGUGUUACAAGAAACUGGCAGGAAGGAAAUGGCCCUGGAACAGGCCAGGUGCCUAGAGCUAAGUCAGGCCCCUGGCUUAGCACUAGAAAAAAUAAAACCUCAUGGCUGCUUUGCAAAGGGAAAACCCAUGCUCAGGAAGGUGUUCAGUGUGCACAGAUAGCUGGGAGGCCACGAGAGAAAGGUUGCACACAGACAGGCAGGCACUCCUUGGUGUGGUCUCUCUGUUUUGAAACUUCUGAUGACUUCUUGGUGGCUUGUUGCUCUUGCGGUCGCACUAGUGUGGAAUUCUCGGGUGUCAAGG
B3: ENSMUSG00000029028.187|Lrrc47|67:71 (ssRNA)
RNA: GGGAGUUCUACAGUCCGACGAUCGCUUCGAUAUCCGCAUGCUAGUCAGCGUGUCCCACUAUUCAUGUCCCAUCUCUGUGCAUCCUGACUGCGCACAUCCCAUCUCCGCAACACAACGCAUCUGUACCAGCACACAGCUGCCAUCCCUCGAGCCACAGUGCCUGGUCCUAAGGACCCAGCAGCUGCACAGAGGACUUGGUGGCCCCGUGCCUUGCCAUCUGGCUGAGAAGAGAACCAGACCCUCAGCCUUCCCCCUCGACACCUUCUCGUUGGUGACCUCUGACCUUAAAGGACCAUUUCUACCCUCUUGCGGUCGCACUAGUGUGGAAUUCUCGGGUGUCAAGG
B4: ENSMUSG00000061578.966|Ksr2 (ssRNA)
RNA: GGGAGUUCUACAGUCCGACGAUCGCUUCGAUAUCCGCAUGCUAGCCCUGGAUGUGACUAUAUGUGCUGAGAAGGGAAGGUAGUUUUCCCCCAGAAAGUCCCUUCUAAUAAACAUUGAUGACUUUAGAAUCCAUGACUCAGAAUUUUCCAGAGACCCAAUCCCUCGGGGUCCACUUAGUGAUGGGACCAUACAAGAGUUUAUUUCCAAUUAGAGAAUUGGGUCAACUGGGAAAGGCUUCUUUCCUGGUAACCCUGCUACUGAUACUAUGUUGAAACAGGAAUCGACUCUAACUGCUUUUUGGCCCUCUUGCGGUCGCACUAGUGUGGAAUUCUCGGGUGUCAAGG

The binders below were run against TDP-43 (Homo sapiens, UniProt Q13148 1-414) (assay: RNA Bind-n-Seq with designed 260-mer pool; 25 mM Tris-HCl, 150 mM KCl, 3 mM MgCl2, BSA (printed 500 mg/mL), 20 units/mL SUPERase IN; pH not stated; 500 nM RNA pool, 1 h, 4 C; TDP-43 5, 50, 500 nM; high values mean tight binding). Conditions: protein: recombinant; tags: SBP (GST cleaved off with PreScission; pGEX-GST-SBP).
Outline: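 An in vitro-transcribed pool of 260-nt 3′ UTR oligos (500 nM) was incubated for 1 h at 4 °C with recombinant SBP-tagged TDP-43 at 5, 50 or 500 nM held on streptavidin beads. The buffer contained 25 mM Tris-HCl, 150 mM KCl, 3 mM MgCl2, BSA and SUPERase IN. Biotin-eluted bound RNA was sequenced, and binding, R, is each oligo's normalized read abundance in the bound sample over that in input.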

Sequence of TDP-43 (Q13148 whole entry): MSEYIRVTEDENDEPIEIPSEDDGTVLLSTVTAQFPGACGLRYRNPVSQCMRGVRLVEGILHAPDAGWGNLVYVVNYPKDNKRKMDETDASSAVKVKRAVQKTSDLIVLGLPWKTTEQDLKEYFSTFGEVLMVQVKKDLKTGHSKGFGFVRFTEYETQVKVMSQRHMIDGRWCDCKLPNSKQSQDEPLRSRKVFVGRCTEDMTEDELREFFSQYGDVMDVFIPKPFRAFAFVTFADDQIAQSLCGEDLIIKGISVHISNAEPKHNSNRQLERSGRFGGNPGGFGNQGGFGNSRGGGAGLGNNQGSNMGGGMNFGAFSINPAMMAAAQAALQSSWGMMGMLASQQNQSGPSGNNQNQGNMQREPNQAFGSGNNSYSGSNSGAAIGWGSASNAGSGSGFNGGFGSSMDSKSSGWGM

Binder	binding signal
B1	5.55 R (bound/input frequency ratio)
B2	0.57 R (bound/input frequency ratio)
B3	1.42 R (bound/input frequency ratio)
B4	0.302 R (bound/input frequency ratio)
